# The full list was thinned out, with hits kept by preference.
# Shiga toxin inh = A qHTS for Small Molecule Inhibitors of Shiga Toxin; Vero cells, Shiga toxin protein synthesis inhibition reporter; inhibition, % at 38.7 µM; 290,000 compounds, 9.2% hits; AID 2315, 2010; in the data active = inhibition mostly above about 28%, no sharp cut-off; inactive = mostly below about 43%; note: 0% is about no effect
# Tb PYK inh = qHTS of Trypanosoma Brucei Inhibitors; 410,000 compounds, 0.12% hits; Potency, µM (top dose mostly 76.8 µM), without a hit: top-dose activity, negative = inhibition, actives largely listed as inhibitors; AID 624173, 2012; TbPYK enzyme, Kinase-Glo Plus ATP luminescence, 45 min; note: potency is the fitted concentration of half-maximal effect; % is set by controls: 0 for no effect and ±100 for the full control effect; nearly all actives have a fitted effect of over 50% in size
#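 Glycolytic pyruvate kinase of T. brucei was incubated with substrate, test compound and 130 uM ADP for 45 minutes at room temperature. Luminescent Kinase-Glo Plus signal was measured after 10 minutes.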
# RE007 growth inh = qHTS Assay for Inhibitors of the HIV-1 protein Vpr | S. pombe RE007 Vpr strain, BacTiter-Glo ATP luminescence, 24 h | Potency, µM (titrated, usually from 92.2 µM), for the others: at the top dose activity change, negative = less growth, hits mostly inhibitors | 360,000 compounds, 0.21% hits; active = well fitted falling curve with a large enough effect; inconclusive = small, poorly fitted or top-dose-only effect; inactive = no such curve, though single readings can be large or run the other way; note: potency is the fitted concentration of half-maximal effect; % is set by controls: 0 for no effect and ±100 for the full control effect; nearly all actives have a fitted effect of over 50% in size
#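 Fission yeast strain RE007, carrying one chromosomally integrated HIV-1 vpr copy, was seeded at OD 0.01 in PMG+AL medium with 23 nL pinned compound. After 24 h at 30 °C and 99% humidity, viability was read by BacTiter-Glo luminescence.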
# LmPK inh = qHTS Assay for Inhibitors of Leishmania Mexicana Pyruvate Kinase (LmPK). Q27686. purified LmPK, Kinase-Glo ATP luminescence, 1 h. Potency, µM (titrated, usually from 57.5 µM), for inactives: top-dose activity change, negative = inhibition, hits mostly inhibitors. 290,000 compounds, 0.37% hits. AID 1721, 2009; note: potency is the fitted concentration of half-maximal effect; % is set by controls: 0 for no effect and ±100 for the full control effect
# Target sequence (Q27686 whole entry, looked up): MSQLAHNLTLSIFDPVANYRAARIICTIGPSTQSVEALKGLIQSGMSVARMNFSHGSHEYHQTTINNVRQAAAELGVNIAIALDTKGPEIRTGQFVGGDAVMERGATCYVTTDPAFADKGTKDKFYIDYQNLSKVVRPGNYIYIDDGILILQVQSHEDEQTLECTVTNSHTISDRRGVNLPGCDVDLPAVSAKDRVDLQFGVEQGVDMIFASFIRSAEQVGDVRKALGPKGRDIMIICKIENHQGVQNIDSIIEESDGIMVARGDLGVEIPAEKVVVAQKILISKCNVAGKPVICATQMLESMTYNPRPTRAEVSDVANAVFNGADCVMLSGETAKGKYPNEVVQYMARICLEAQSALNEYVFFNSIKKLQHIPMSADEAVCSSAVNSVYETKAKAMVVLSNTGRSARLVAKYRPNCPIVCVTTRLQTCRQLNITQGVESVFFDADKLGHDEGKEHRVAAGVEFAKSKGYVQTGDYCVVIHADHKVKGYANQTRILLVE
#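 0.1 nM LmPK, 0.5 mM PEP, 0.1 mM ADP; 50 mM imidazole pH 7.2, 7 mM MgCl2, 50 mM KCl; 1 h RT. Kinase-Glo luminescence readout, normalized to no-enzyme (full inhibition) and uninhibited wells.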
# FBPA Giardia inh = qHTS Assay for Inhibitors of Fructose-1,6-bisphosphate Aldolase from Giardia Lamblia; A8B2U2; 290,000 compounds, 0.71% hits; Potency, µM (top dose mostly 59.6 µM), inactives show top-dose activity, negative = inhibition, most hits filed as inhibitors; purified Giardia FBPA; AID 2451, 2010; note: potency is the fitted concentration of half-maximal effect; % is set by controls: 0 for no effect and ±100 for the full control effect; nearly all actives have a fitted effect of over 55% in size
#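 40 nM FBPA preincubated 10 min at RT with compound (up to 57.5 uM final), then substrate plus GAPDH/TPI/NAD/arsenate coupling and diaphorase/resazurin added. Fluorescence read after 20 min at RT, 525/598 nm.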
# CHX counter = Cycloheximide Counterscreen for Small Molecule Inhibitors of Shiga Toxin; cell reporter, cycloheximide protein synthesis inhibition counterscreen; max response, %; 300,000 compounds, 12% hits; AID 2314, 2010; in the data active = max response mostly above about 13%, no sharp cut-off; inactive = mostly below about 14%; note: read at 38.3 µM for the half of the compounds with a filed dose; 0% is about no effect
# * marks the source's active call; other numbers are inactive results; u = inconclusive; x = not tested or not shown; + = active, no number. Unless noted, calls come from the whole dose curve; as a rule, active = well fitted curve in the direction sought with a large enough effect; inconclusive = small, poorly fitted or top-dose-only effect, or another doubt; inactive = no such curve, though single readings can be large; an effect the other way counts as inactive or inconclusive.
SMILES,Shiga toxin inh,Tb PYK inh,RE007 growth inh,LmPK inh,FBPA Giardia inh,CHX counter
Cc1c(O)ccc2c(CN3CCN(Cc4ccccc4)CC3)cc(=O)oc12,-3,-15%,-10%,3%,-6%,3
O=[N+]([O-])c1ccc2nc(SCc3ccccc3Cl)sc2c1,23,9%,-8%,-1%,1%,2
CC(C)C(=O)Nc1ccc(NC(=O)c2cccnc2)cn1,30,3%,1%,0%,0%,8
C/C(=N\N=c1/scc(C)n1Cc1ccco1)c1cccc([N+](=O)[O-])c1,24,0%,0%,5%,-7%,18*
Cc1cc(C(=O)Nc2sc3c(c2C#N)CCC(C(C)(C)C)C3)no1 (stereo unspecified),-1,-3%,4%,20%,2%,1
CN(C)CCNC(=O)c1ccc2nc(Cc3ccccc3)oc2c1,x,0%,x,x,x,x
c1ccc(CSc2ccc(-c3cccnc3)nn2)nc1,50*,-1%,3%,-4%,-4%,21*
CCOc1ccc(NC(=S)N2CCN(S(C)(=O)=O)CC2)cc1,-13,-5%,-9%,1%,-12%,-2
COc1cccc(C(=O)Nc2cccc(C(C)=O)c2)c1,18*,-16%,2%,u,-1%,87*
CCC(=O)Nc1nc2cc(OC)ccc2s1,183*,9%,-19%,-8%,8%,55*
COc1cccc(/C=C/C(=O)c2ccc[nH]2)c1,91*,-5%,u,-14%,-13%,55*
Oc1ccc(/C=N/Nc2ccc(Cl)nn2)c(O)c1O,1,5%,x,3%,u,12
Cc1cccc(Nc2nnc(SCC(=O)NCc3cccs3)s2)c1,62*,-1%,2%,2%,6%,19*
O=C(N/N=C/c1ccc(-c2ccccc2Cl)o1)c1ccccc1,69*,3%,4%,-4%,1%,32*
N/C(=N\OC(=O)COc1ccc(Br)cc1Cl)c1ccncc1,121*,-11%,6%,-2%,7%,88*
CC1(C)C(=O)C(c2ccccc2)=C2CN3C(=O)N(CCc4ccccc4)C(=O)C3(Cc3ccc(F)cc3)C=C21 (stereo unspecified),x,x,x,x,-5%,x
CC1CCN(C(=O)CSc2nnc(-c3ccccc3F)o2)CC1,56*,-9%,-22%,1%,x,15
CCC(=O)c1ccc(OCCn2cnc3ccccc32)cc1,8,3%,9%,0%,-8%,12
COC(=O)c1c(NC(=O)C(C)C)sc2c1CCN(Cc1ccccc1)C2,6,-3%,-2%,-2%,u,-2
COc1ccc(C(=O)COC(=O)c2cc3ccccc3oc2=O)c(OC)c1,x,-2%,-3%,x,x,x
C[C@]12CC[C@H]3[C@@H](CC[C@@]45O[C@@H]4C(=O)C(C#N)C[C@]35C)[C@@H]1CC[C@@H]2O (stereo partly specified),x,2%,x,x,x,x
O=C(Nc1ccccc1-c1ccccc1)C1CCC1,53,3%,12%,-2%,5%,26*
CCN(Cc1nc2ccccc2c(=O)[nH]1)C(=O)c1cccc(S(=O)(=O)N2CCc3ccccc32)c1,x,1%,2%,x,x,x
COc1ccc(C(=O)Cc2ccc(F)cc2)c(OC)c1,80*,-7%,x,-6%,2%,64*
Cc1cccc(OCC(=O)Nc2nonc2-c2ccc(Br)cc2)c1C,x,2%,x,x,x,x
SMILES,Shiga toxin inh,Tb PYK inh,RE007 growth inh,LmPK inh,FBPA Giardia inh,CHX counter
CCC(CC)C(=O)N(C)c1c(C)nc2c(OCc3ccc(Cl)cc3Cl)cccn12,x,-14%,-12%,x,x,x
CSc1ccc(C(=O)/C=C/c2ccc(N)cc2)cc1,77*,-14%,-6%,u,4%,55*
CCOc1cccc(C(=O)Nc2ccc(N(CC)CC)cc2)c1,15,u,2%,-2%,-5%,16
O=C(CNc1cccc(S(=O)(=O)N2CCOCC2)c1)N1CCc2ccccc21,45*,0%,10%,3%,1%,10*
O=C(COc1ccc(F)cc1)c1c(O)cc(O)cc1O,119*,-5%,-2%,-5%,0%,48*
OCCN1CCN(c2cc(-c3ccc4ccccc4c3)nc3ccnn23)CC1,x,8%,-19%,x,x,x
CCCCc1nc2cc(C(=O)N3CCC[C@H]3CO)ccc2o1,39*,10%,1%,-1%,12%,20*
COCCCn1c(SCC(=O)NC2CCCC2)nnc1-c1ccco1,-12,-4%,11%,5%,6%,-2
CCCS(=O)(=O)c1nc(S(=O)(=O)c2ccc(C)cc2)c(N2CCN(CCO)CC2)s1,-7,-9%,-20%,5%,x,6
CCC(=O)Nc1ccc(/C(C)=N\NC(=O)c2ccc(C)s2)cc1,21,-2%,11%,0%,7%,15*
O=S(=O)(c1ccc(Br)s1)N1CCN(c2cccc(C(F)(F)F)c2)CC1,x,-1%,x,x,x,x
COc1ccccc1-c1csc(NC(=O)c2ccc(N3C(=O)CCC3=O)cc2)n1,20,-2%,-7%,7%,-1%,6
CN(C)c1cccc(C(=O)N2CCCC(C(=O)c3cc(F)ccc3F)C2)c1 (stereo unspecified),22,0%,-6%,-5%,-3%,-4
C=CCc1cccc2cc(C(=O)Nc3ccc(F)cc3)c(=O)oc12,0,-2%,22%,-7%,4%,11*
O=C(O)c1cc2c(ccc3ccccc32)oc1=O,-13,x,x,-2%,10%,-4
CCC(=O)Nc1cc(=O)[nH]c2nc(-c3ccc(Cl)cc3)nn12,-4,u,-1%,-10%,-3%,8
CCOC(=O)c1c(NC(=O)C2CCCCC2C(=O)O)sc2c1CCCCC2 (stereo unspecified),-19,0%,10%,1%,30%,-5
Cc1nn(C)cc1/C=N/NC(=O)c1ccc2c(c1)OCO2,26,-8%,-10%,-12%,1%,16*
COc1ccccc1C(=O)Nc1cccc2cccnc12,42,-1%,3%,0%,-8%,39*
CCOC(=O)c1ccc2nc(CCC(=O)N[C@H](C(=O)OC)C(C)C)c(=O)n(CC)c2c1,15,4%,1%,4%,4%,5
CCc1ccccc1NC(=O)CN(Cc1ccccc1)S(=O)(=O)c1ccc2nc(C)sc2c1,x,4%,x,x,x,x
Clc1nc(CN2CCCCC2)nc2sc3c(c12)CCC3,35,3%,-14%,1%,0%,3
Cn1ccnc1SCC(=O)c1cccc(Br)c1,60,-18%,-17%,-19%,-7%,27*
N/C(=N\OC(=O)Cc1ccccc1)c1ccccn1,37,-29%,-7%,-10%,0%,28*
Cc1c(Cl)cnc(NC(=O)COC(=O)c2cccc(S(=O)(=O)N3c4ccccc4CC3C)c2)c1Cl (stereo unspecified),-6,-1%,-6%,2%,-5%,2

# Screening results (PubChem BioAssay)
